# According to PubChem BioAssay (Tox21):
# Values without a mark were called inactive. Inconclusive results are not listed. Entries that show only a call come without a potency. Calls of active or inactive are those of the source. Calls follow the shape of the dose curve; as a rule, active = well fitted curve in the direction sought with a large enough effect in the repeat runs; inconclusive = weak or mixed curves; inactive = no such curve, though single readings can be large; an effect the other way counts as inactive or inconclusive.
# How the values were obtained:
# [1] = Human pregnane X receptor (PXR) small molecule agonists, qHTS cell viability counter screen (AID 1346977); also: nearly all actives have a fitted effect of over 50% in size
# How it was run: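 PXR-Luc HepG2, 2,000 cells/well, 5% charcoal-stripped FBS; 5hr settle; cpd 24hr, 37C/5% CO2; CellTiter-Fluor at 23hr, read 1hr later (fluorescence).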
# [2] = Caspase-3/7 induction in HepG2 cells by small molecules, qHTS assay (AID 1346978); also: nearly all actives have a fitted effect of over 15% in size
# How it was run: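 Wild-type HepG2 cells (2,000/well) were settled 5 h at 37 C, 5% CO2, then exposed to compounds in DMSO for 17 h. Caspase-3/7 activity was read by luminescence 30 min after adding Caspase-Glo 3/7 reagent at room temperature.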
# [3] = Caspase-3/7 induction in CHO-K1 cells by small molecules, qHTS cell viability counter screen (AID 1346979); also: nearly all actives have a fitted effect of over 35% in size
# How it was run: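 Cells (CHO-K1, wild type) are plated at 1,500 per well and incubated 5hr. Test compounds in DMSO are then pinned in, followed by 16hr at 37C and 5% CO2. Viability is read by CellTiter-Fluor fluorescence after 1hr.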
# [4] = Caspase-3/7 induction in CHO-K1 cells by small molecules, qHTS assay (AID 1346980); also: nearly all actives have a fitted effect of over 15% in size
# How it was run: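 Wild-type cells were seeded at 1,500 per well and settled 5 hr at 37 C, 5% CO2, then exposed to DMSO-dissolved compounds for 17 hr. Caspase-Glo 3/7 reagent was added, and luminescence was read after 30min at room temperature.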
# [5] = Caspase-3/7 induction in HepG2 cells by small molecules, qHTS cell viability counter screen (AID 1346981); also: series mostly up to about 92 µM; nearly all actives have a fitted effect of over 30% in size
# How it was run: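 Viability determined by CellTiter-Fluor fluorescence in HepG2 wells also used for the luminescent Caspase-Glo 3/7 read. Compounds were present for 16 hr at 37 C, 5% CO2 before reagent addition.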
# [6] = target: Nuclear receptor subfamily 1 group I member 2 (Homo sapiens) (UniProt O75469); experiment: Human pregnane X receptor (PXR) small molecule agonists, qHTS assay (AID 1346982); also: nearly all actives have a fitted effect of over 35% in size; also: potency is read from the fitted curve at half-maximal effect
# Sequence of Nuclear receptor subfamily 1 group I member 2 (Homo sapiens) (O75469 whole entry, looked up): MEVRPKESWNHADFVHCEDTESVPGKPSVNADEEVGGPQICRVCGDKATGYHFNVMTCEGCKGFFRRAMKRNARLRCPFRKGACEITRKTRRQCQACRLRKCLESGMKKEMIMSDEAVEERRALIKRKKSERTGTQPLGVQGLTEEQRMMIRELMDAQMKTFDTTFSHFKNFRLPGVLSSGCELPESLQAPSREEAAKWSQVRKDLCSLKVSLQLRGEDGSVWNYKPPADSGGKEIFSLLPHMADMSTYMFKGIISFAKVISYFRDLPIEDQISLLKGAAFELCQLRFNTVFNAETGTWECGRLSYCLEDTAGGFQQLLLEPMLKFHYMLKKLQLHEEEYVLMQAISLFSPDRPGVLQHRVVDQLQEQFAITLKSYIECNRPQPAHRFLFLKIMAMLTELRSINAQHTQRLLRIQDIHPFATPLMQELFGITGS
# How it was run: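 Compound-induced hPXR transactivation of a CYP3A4 luciferase reporter was scored in HepG2 PXR-Luc cells over 24 hr at 37 C, 5% CO2, by luminescence.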
# [7] = target: Nuclear receptor subfamily 1 group I member 2 (Rattus norvegicus) (UniProt Q9R1A7); experiment: Rat pregnane X receptor (rPXR) activation by small molecules, qHTS assay (AID 1346983); conditions: rPXR luciferase reporter cells, One-Glo luminescence, 24 h; max activation: active compounds read high; also: nearly all actives have a fitted effect of over 20% in size; also: potency is read from the fitted curve at half-maximal effect
# Sequence of Nuclear receptor subfamily 1 group I member 2 (Rattus norvegicus) (Q9R1A7 whole entry, looked up): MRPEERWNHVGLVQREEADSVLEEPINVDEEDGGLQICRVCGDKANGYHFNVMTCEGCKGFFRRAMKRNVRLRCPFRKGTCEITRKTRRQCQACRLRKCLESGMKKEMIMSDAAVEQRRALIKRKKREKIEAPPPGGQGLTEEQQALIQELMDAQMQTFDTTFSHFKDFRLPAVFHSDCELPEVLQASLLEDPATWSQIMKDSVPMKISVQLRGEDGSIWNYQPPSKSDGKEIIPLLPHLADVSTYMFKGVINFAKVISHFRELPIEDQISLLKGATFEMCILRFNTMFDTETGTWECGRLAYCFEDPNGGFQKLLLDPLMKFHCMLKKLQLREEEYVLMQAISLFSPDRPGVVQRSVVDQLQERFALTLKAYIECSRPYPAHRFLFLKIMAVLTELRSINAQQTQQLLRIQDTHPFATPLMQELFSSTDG
# How it was run: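 Cell-based rPXR luciferase reporter assay, 2,000 cells per well, rested 5hr at 37 C before compound addition in DMSO, then 24 hr at 37 C. One-Glo reagent was added and luminescence read after 30 min at room temperature.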
# [8] = target: Nuclear receptor subfamily 1 group I member 2 (Homo sapiens) (UniProt O75469); experiment: CYP3A4 induction through human pregnane X receptor (PXR) by small molecules, qHTS assay (AID 1346984); also: nearly all actives have a fitted effect of over 40% in size
# How it was run: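 Readings come from a luciferase reporter: DPX-2 cells, which are HepG2 cotransfected with PXR and a CYP3A4-promoter construct, were exposed to test compounds for 24 h at 37C before One-Glo detection.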
# [9] = target: Nuclear receptor subfamily 1 group I member 2 (Homo sapiens) (UniProt O75469); experiment: Human pregnane X receptor (PXR) activation by small molecules, qHTS assay (AID 1346985); also: nearly all actives have a fitted effect of over 40% in size; also: potency is read from the fitted curve at half-maximal effect
# How it was run: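 DPX-2 cells (HepG2 co-transfected with a PXR response element and a CYP3A4-promoter luciferase construct) were seeded at 2,000 per well, rested 5 hr at 37C, then exposed to DMSO-dissolved compounds for 24 hr. Activation was read as luciferase luminescence.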
# [10] = target: Cytochrome P450 2D6 (Homo sapiens) (UniProt P10635); experiment: Cytochrome P450 Family 2 Subfamily D Member 6 (CYP2D6) small molecule antagonists: luciferase reporter qHTS assay (AID 1671196); also: nearly all actives have a fitted effect of over 50% in size; also: potency is read from the fitted curve at half-maximal effect; as to activity change, negative = inhibition: series mostly up to about 120 µM
# Sequence of Cytochrome P450 2D6 (Homo sapiens) (P10635 whole entry, looked up): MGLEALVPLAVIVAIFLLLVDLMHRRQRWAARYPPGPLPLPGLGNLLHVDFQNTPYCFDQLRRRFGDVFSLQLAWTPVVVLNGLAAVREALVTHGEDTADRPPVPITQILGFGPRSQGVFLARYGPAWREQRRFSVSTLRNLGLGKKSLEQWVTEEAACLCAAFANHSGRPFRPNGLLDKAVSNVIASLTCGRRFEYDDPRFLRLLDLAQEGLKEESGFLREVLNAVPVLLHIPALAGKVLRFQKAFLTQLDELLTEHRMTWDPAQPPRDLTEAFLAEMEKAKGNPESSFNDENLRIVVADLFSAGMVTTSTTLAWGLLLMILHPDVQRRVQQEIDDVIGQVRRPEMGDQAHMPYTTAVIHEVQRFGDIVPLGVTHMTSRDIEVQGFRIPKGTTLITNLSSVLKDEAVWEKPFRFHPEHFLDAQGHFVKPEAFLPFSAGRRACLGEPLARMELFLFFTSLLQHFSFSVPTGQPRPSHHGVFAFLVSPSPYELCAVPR
# How it was run: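 Each well received CYP2D6 with its proluciferin substrate and chemical, sat 10 min, then got NADPH regeneration solution for 1 h at room temperature. Luminescence in RLU served as the activity measure.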
smiles,measurement,setting,value
Nc1cc(C(Cl)=C(Cl)Cl)c(S(N)(=O)=O)cc1S(N)(=O)=O,Potency,[1],inactive
same,outcome,[2],inactive
same,Potency,[3],inactive
same,outcome,[4],inactive
same,outcome,[5],inactive
same,Potency,[6],inactive
same,max activation,[7],-3.29%
same,Potency,[8],inactive
same,Potency,[9],inactive
same,Potency,[10],inactive
Cn1ccc2cc3c(cc21)CCN3C(=O)Nc1cccnc1,"activity change, negative = cytotoxicity",[1],0% [at 19 µM]
same,caspase activation,[2],0.602% [at 19 µM]
same,"activity change, negative = cytotoxicity",[3],5.05% [at 19 µM]
same,caspase-3/7 activation,[4],-1.75% [at 19 µM]
same,"activity change, negative = cytotoxicity",[5],1.32% [at 19 µM]
same,Potency,[6],3.66 µM (active)
same,Potency,[7],12.6 µM (active)
same,Potency,[8],inactive
same,Potency,[9],12.6 µM (active)
same,"activity change, negative = inhibition",[10],-16.8% [at 23.6 µM]
CCCCCCCCCCC1CO1 (stereo not drawn),Potency,[1],inactive
same,outcome,[2],inactive
same,Potency,[3],inactive
same,outcome,[4],inactive
same,outcome,[5],inactive
same,Potency,[6],inactive
CCOC(=O)Nc1ccc2c(c1)N(C(=O)CCN1CCOCC1)c1ccccc1S2,Potency,[1],inactive
same,outcome,[2],inactive
same,Potency,[3],inactive
same,outcome,[4],inactive
same,outcome,[5],inactive
same,Potency,[6],7.5 µM (active)
CN(C)CCn1nnnc1SCC1=C(C(=O)O)N2C(=O)[C@@H](NC(=O)Cc3csc(N)n3)[C@H]2SC1,Potency,[1],inactive
same,outcome,[2],inactive
same,Potency,[3],inactive
same,outcome,[4],inactive
same,outcome,[5],inactive
same,Potency,[6],inactive
same,max activation,[7],14.1%
same,Potency,[8],inactive
same,Potency,[9],inactive
CC(C)CCCCCCN,Potency,[1],inactive
same,outcome,[2],inactive
same,Potency,[3],inactive
same,outcome,[4],inactive
same,outcome,[5],inactive
same,Potency,[6],inactive
O=C(O)c1ccc[n+]([O-])c1,Potency,[1],inactive
same,outcome,[2],inactive
same,Potency,[3],inactive
same,outcome,[4],inactive
same,outcome,[5],inactive
same,Potency,[6],inactive
same,max activation,[7],-2.52%
same,Potency,[8],inactive
same,Potency,[9],inactive
same,Potency,[10],inactive
Nc1[nH]c(=O)ncc1F,Potency,[1],inactive
same,outcome,[2],inactive
same,Potency,[3],inactive
same,outcome,[4],inactive
same,outcome,[5],inactive
same,Potency,[6],inactive
same,max activation,[7],-0.668%
same,Potency,[8],inactive
same,Potency,[9],inactive
same,Potency,[10],inactive
CC1CCN(CCCC(=O)c2ccc(F)cc2)CC1,Potency,[1],inactive
same,outcome,[2],inactive
same,Potency,[3],inactive
same,outcome,[4],inactive
same,outcome,[5],inactive
same,Potency,[6],inactive
same,max activation,[7],-4.88%
same,Potency,[8],inactive
same,Potency,[9],inactive
same,Potency,[10],246 nM (active)
CCCCc1ccc(N)cc1,Potency,[1],inactive
same,outcome,[2],inactive
same,Potency,[3],inactive
same,outcome,[4],inactive
same,outcome,[5],inactive
same,Potency,[6],inactive
c1ccc(SCCSc2ccccc2)cc1,Potency,[1],inactive
same,outcome,[2],inactive
same,Potency,[3],inactive
same,outcome,[4],inactive
same,outcome,[5],inactive
same,Potency,[6],7.63 µM (active)
OC1OC[C@@H](O)[C@H](O)[C@H]1O (stereo partly drawn),Potency,[1],inactive
same,outcome,[2],inactive
same,Potency,[3],inactive
same,outcome,[4],inactive
same,outcome,[5],inactive
same,Potency,[6],inactive
same,Potency,[10],inactive
C=C(C)C1CC=C(C)C(O)C1 (stereo not drawn),Potency,[1],inactive
same,outcome,[2],inactive
same,Potency,[3],inactive
same,outcome,[4],inactive
same,outcome,[5],inactive
same,Potency,[6],48.8 µM (active)
same,Potency,[10],inactive
CC1=CC(C)C(C=O)C(C)C1 (stereo not drawn),Potency,[1],inactive
same,outcome,[2],inactive
same,Potency,[3],inactive
same,outcome,[4],inactive
same,outcome,[5],inactive
same,Potency,[6],inactive
same,Potency,[10],inactive
C#CC(C)(O)CC(C)C (stereo not drawn),Potency,[1],inactive
same,outcome,[2],inactive
same,Potency,[3],inactive
same,outcome,[4],inactive
same,outcome,[5],inactive
same,Potency,[6],inactive
same,Potency,[10],inactive
O=C(O)c1cccc(C(=O)O)n1,Potency,[1],inactive
same,outcome,[2],inactive
same,Potency,[3],inactive
same,outcome,[4],inactive
same,outcome,[5],inactive
same,Potency,[6],inactive
same,Potency,[10],inactive
CC(C)CCCC(C)NCCC(C)C (stereo not drawn),Potency,[1],inactive
same,outcome,[2],inactive
same,Potency,[3],inactive
same,outcome,[4],inactive
same,outcome,[5],inactive
same,Potency,[6],inactive
same,Potency,[10],1230 nM (active)
O=[N+]([O-])c1ccc(CCO)cc1,Potency,[1],inactive
same,outcome,[2],inactive
same,Potency,[3],inactive
same,outcome,[4],inactive
same,outcome,[5],inactive
same,Potency,[6],inactive
same,Potency,[10],inactive
CO[Si](OC)(OC)OC,Potency,[1],inactive
same,outcome,[2],inactive
same,Potency,[3],inactive
same,outcome,[4],inactive
same,outcome,[5],inactive
same,Potency,[6],inactive
same,Potency,[10],inactive
CCCCCCOC(=O)CC(CC(=O)OCCCCCC)(OC(=O)CCC)C(=O)OCCCCCC,Potency,[1],inactive
same,outcome,[2],inactive
same,Potency,[3],inactive
same,outcome,[4],inactive
same,outcome,[5],inactive
same,Potency,[6],inactive
same,Potency,[10],inactive
CCCCCCC(CCCCCCCCCCC(=O)OCC(COC(C)=O)OC(C)=O)OC(C)=O (stereo not drawn),Potency,[1],inactive
same,outcome,[2],inactive
same,Potency,[3],inactive
same,outcome,[4],inactive
same,outcome,[5],inactive
same,Potency,[6],inactive
same,Potency,[10],inactive
O=C(O)C1CCC1,Potency,[1],inactive
same,outcome,[2],inactive
same,Potency,[3],inactive
same,outcome,[4],inactive
same,outcome,[5],inactive
same,Potency,[6],inactive
same,Potency,[10],inactive
CC(C)CCOC(=O)CC(C)C,Potency,[1],inactive
same,outcome,[2],inactive
same,Potency,[3],inactive
same,outcome,[4],inactive
same,outcome,[5],inactive
same,Potency,[6],inactive
same,Potency,[10],inactive
CC(C=O)Cc1ccc(C(C)C)cc1 (stereo not drawn),Potency,[1],inactive
same,outcome,[2],inactive
same,Potency,[3],inactive
same,outcome,[4],inactive
same,outcome,[5],inactive
same,Potency,[6],inactive
same,Potency,[10],inactive
CC(C)N1C(=O)c2ccccc2C1=O,Potency,[1],inactive
same,outcome,[2],inactive
same,Potency,[3],inactive
same,outcome,[4],inactive
same,outcome,[5],inactive
same,Potency,[6],inactive
same,Potency,[10],inactive
CC(C)(C)OC(=O)N1C[C@@H](F)C[C@H]1C(=O)O,Potency,[1],inactive
same,outcome,[2],inactive
same,Potency,[3],inactive
same,outcome,[4],inactive
same,outcome,[5],inactive
same,Potency,[6],inactive
same,Potency,[10],inactive
CC(C)COC(=O)C(C)C,Potency,[1],inactive
same,outcome,[2],inactive
same,Potency,[3],inactive
same,outcome,[4],inactive
same,outcome,[5],inactive
same,Potency,[6],inactive
same,Potency,[10],inactive
C=C[Si](OC)(OC)OC,Potency,[1],inactive
same,outcome,[2],inactive
same,Potency,[3],inactive
same,outcome,[4],inactive
same,outcome,[5],inactive
same,Potency,[6],inactive
same,Potency,[10],inactive
